Experiment: MM1S cell viability effects, profiling panel, calcein-AM fluorescence, 48 h, basal (AID 1165);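 further: viability of MM1S multiple myeloma cells under basal unstimulated conditions; test concentration not given here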
Conditions: higher = more signal

Point of comparison: `CC[C@@H]1O[Si](C(C)C)(C(C)C)c2c1cc(-c1cc(C)c(OC)c(C)c1)nc2-c1ccc(Oc2ccccc2)cc1`, z-score 0.287. Against it:
- [N-]=[N+]=NCc1ccccc1[C@@H]1OC(c2ccc(OCCCO)cc2)=N[C@]1(CCS(=O)(=O)c1ccccc1)C(=O)O — lower, 0.078
- CC1CC/C=C\[C@H]2OC34C=CCN(c5ccc(Cl)cc5)C(=O)[C@H]3N(C(C)CO)C(=O)[C@]4(C)C2C(=O)O1 (stereo not given in full) — higher, 1.31
- C=CC[C@]1(C(=O)N2CCCCC2)N=C(c2ccc(OCCCO)cc2)O[C@H]1c1ccccc1CN=[N+]=[N-] — lower, -1.11
- COc1ccc([Si](C)(C)[C@H]2[C@H](CC(=O)N3CCC[C@H]3CO)O[C@@]3(C(=O)N(Cc4ccc(N5CCOC5=O)cc4)c4ccccc43)[C@@H]2C)cc1 — lower, -2.27
- Cc1cc(C)c(C(O)C2C=CC3C(=O)N(c4ccccc4)C(=O)C3N2Nc2ccccc2F)c(C)c1 (stereo not given) — lower, -1.57
- O[C@@H](Cc1ccccc1)[C@@H](/C=C/C1CC1)N(CC#Cc1ccccc1)Cc1ccccc1Br — lower, 0.0144
- COC(=O)C/C=C/C[C@]1(O)C(=O)N(C)c2ccccc21 — higher, 0.672
- C=CC[C@@]1(C(=O)NCCCOC)N=C(c2ccc(OCCCO)cc2)O[C@@H]1c1ccccc1N=[N+]=[N-] — lower, -1.06
- COC(=O)[C@@H]1N=C(c2ccc(OCCCO)cc2)O[C@@H]1C — higher, 0.916
- CCCC=C(CCC)[C@@H](NC(=O)c1cccs1)c1ccc(C(=O)OC)cc1 — higher, 0.388
- COc1cc(NN2C(C(O)c3cc(OC)c(OC)c(OC)c3)C=CC3C(=O)N(C)C(=O)C32)cc(OC)c1OC (stereo not given) — lower, -0.147
- COc1cc(OC)c(C(O)C2C=CC3C(=O)N(Cc4ccccc4)C(=O)C3N2n2cnnc2)cc1Br (stereo not given) — lower, -0.125
- C=CCC(OC(C)=O)[C@@H]1[C@@H](N(Cc2cc3ccccc3o2)C(=O)Cc2ccc(F)cc2)c2cc(OCCCO)ccc2N1C(=O)Cc1ccc2ccccc2c1 (stereo not given in full) — lower, -0.082
- COc1ccc(CCNC(=O)[C@@H]2c3ccccc3C(=O)N(C3CCCCC3)[C@H]2c2ccc(CO)cc2)cc1 — lower, 0.05
- C[N+](C)(C)CCCC[C@@H]1NC(=O)[C@@H]2C[C@H](C(=O)NCCCCCCN)[C@H](c3cccc(OCCO)c3)N2C1=O — higher, 0.651
- O=C1C2C=CC(C(O)C3CC=CCC3)N(Nc3ccccc3)C2C(=O)N1c1ccccc1 (stereo not given) — lower, -1.13
- O=C1C2C=CC(C(O)c3ccco3)N(Nc3ccccc3F)C2C(=O)N1c1ccccc1 (stereo not given) — lower, -0.142
- COC(=O)c1c(CC[C@@H](CO)NC(=O)N2CCC[C@H]2Cn2cc(C3(O)CCCCC3)nn2)oc(C(C)=O)c1C(=O)OC — lower, 0.205
- C=C(/C(=C/C[C@H](OC(=O)c1ccncc1)c1ccc(CO)o1)c1cnc2ccccc2c1)C(C)C — lower, -2.88
- COCC(=C=CC[C@H](O)c1ccccc1OCCO)C[C@H](O)c1ccccn1 — higher, 0.943
- CC(C)c1ccc(NN2C(C(O)c3ccc(F)cc3)C=CC3C(=O)N(c4ccccc4)C(=O)C32)cc1 (stereo not given) — lower, -1.12
- CO[C@H]1O[C@H](CO)[C@@H](OC(=O)Nc2ccc3c(c2)OCO3)[C@H](OC(=O)Nc2ccc3c(c2)OCO3)[C@@H]1OC(=O)Nc1ccc2c(c1)OCO2 — lower, -1.89
- CCCNC(=O)[C@@H]1c2ccccc2C(=O)N(Cc2ccc(OC(F)(F)F)cc2)[C@H]1c1ccc(CO)cc1 — lower, 0.157
- CCOC(=O)C[C@H]1[C@H](OC(=O)c2cc3ccccc3oc2=O)[C@@H](NC(=O)c2ccccc2)c2cc(OCCCO)ccc2N1C(=O)c1ccccc1 — lower, -0.836
- CCCNC(=O)[C@@]1(C)c2ccccc2C(=O)N(c2ccc(C)cn2)[C@H]1c1ccc(CO)cc1 — lower, -0.108
- CC(C)C(O)C1C=CC2C(=O)N(c3ccccc3)C(=O)C2N1Nc1ccccc1 (stereo not given) — lower, -0.528
- CCCCC(CC)C(O)C1C=CC2C(=O)N(c3ccccc3)C(=O)C2N1Nc1ccc(C#N)cc1 (stereo not given) — lower, 0.0084
- COc1ccc(CCNC(=O)[C@@]2(Cc3ccccc3I)c3ccccc3C(=O)N(C3CCCCC3)[C@H]2c2ccc(CO)cc2)cc1 — lower, -1.93
- [N-]=[N+]=Nc1ccccc1C[C@@]1(C(N)=O)N=C(c2ccc(OCCCO)cc2)O[C@@H]1c1ccccc1N=[N+]=[N-] — lower, -1.68
- C=CCN1C(=O)[C@]2(CCS(=O)(=O)c3ccccc3)N=C(c3ccc(OCCCO)cc3)O[C@@H]2c2ccccc21 — lower, -0.0236
- NC(=O)NCC#Cc1ccc2c(c1)[C@]1(C(=O)N2)[C@H](c2ccccc2OCCO)N2[C@H](c3ccccc3)[C@H](c3ccccc3)OC(=O)[C@H]2[C@@H]1C(=O)O — lower, -0.253
- NCCCCCNC(=O)[C@H]1C[C@H]2C(=O)N3CCC[C@H]3C(=O)N2[C@H]1c1cccc(OCCO)c1 — lower, -1.53
- COc1ccc([Si](C)(C)[C@@H]2[C@@H](CCO)O[C@]3(C(=O)N(Cc4cccc(NC(=O)[C@H](C)O)c4)c4ccccc43)[C@H]2C)cc1 — lower, -2.88
- CCCCN1CC=CC23O[C@@H]4/C=C\CCCOC(=O)C4[C@H]2C(=O)N(CCO)[C@@H]3C1=O (stereo not given in full) — higher, 1.04

From PubChem BioAssay
